Results filed as inconclusive are left out. Where a call stands in place of a potency, no number is given. The source made the active and inactive calls. The call rests on the fitted dose curve; in most records, active means well fitted inhibition curve with a large enough effect; inconclusive means small, poorly fitted or top-dose-only effect; inactive means flat fitted curve, though single readings scatter.
Assay: CHOP2 Reporter Counterscreen Assay for Inhibitors of Ubiquitin-specific Protease USP2a;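 further: activated enterokinase alone at 50 pM in a cell-free format rather than USP2a or CHOP2; nearly all actives have a fitted effect of over 55% in size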
Conditions: purified enterokinase, fluorogenic substrate, 485/531 nm; series mostly up to 38.3 µM
From the text: NIH Molecular Libraries Probe Centers Network [MLPCN] NIH Chemical Genomics Center [NCGC] MLPCN Grant: XO1-MH079852-01 PI Name: Nicholson, Ben. Progenra Inc, Malvern, PA NCGC Assay Overview: Homeostasis of cellular proteins is maintained through a combination of synthesis and degradation. The pathway that accounts for the majority of protein degradation is the ubiquitin-proteasomal pathway. Ubiquitin (Ub) is highly conserved in all cells and the generation of a multi-Ub chain typically targets proteins for degradation by the proteasome. However, ubiquitination is highly reversible and dynamic. Deubiquitination, the reverse process, is catalyzed through the action of enzymes referred to as isopeptidases or deubiquitinating enzymes (DUBs). This group of enzymes is collectively responsible for maintaining adequate pools of free ubiquitin and regulating the ubiquitination status of cellular proteins. The class of DUBs referred to as the ubiquitin-specific proteases (USP) family functions endoproteolytically to cleave Ub chains from a wide range of protein substrates. USP2a deubiquitinates fatty acid synthase (FASN) which has recently been identified as an emerging oncology target. To identify inhibitors of USP2a a cell-free assay was employed. This assay is a counterscreen against the reporter enzyme used to measure USP2a activity in the primary qHTS assay. The reporter enzyme is a protease (enterokinase, EK; EC 3.4.21.9), which is activated when a Ub sequence is cleaved by USP2a. The counterscreen assay is performed in the same buffer and conditions as the primary USP2a coupled assay but uses fully activated EK alone. The assay gives a fluorescent read-out at excitation/emission wavelengths of 485/531. The assay was provided by Progenra, Inc. and has been licensed for sale by LifeSensors, Inc.
NCGC Assay Protocol: The assay buffer, prepared fresh at the day of the assay, contains 20mM Tris-HCl pH 8.0, 2mM CaCl2, 2mM beta-Mercaptoethanol, 0.05% CHAPS. 3uL of 100 pM EK (50 pM final) was dispensed into a medium-binding black solid Kalypsys 1,536 well plate using the Kalypsys dispenser. The assay plate was then pinned with 23nL compounds in DMSO with the Kalypsys pintool in columns 5-48 (0.3% final DMSO concentration). The negative control was buffer/DMSO only in column 3. The assay plate is incubated at RT for 30min. Subsequently, 3uL of reporter substrate (25nM final) were dispensed into the plate using the Kalypsys dispenser. Plates were read after 10 min at RT on a ViewLux (Perkin Elmer) plate reader using the following wavelengths: Ex 485nm /Em 531nm. Data were normalized to the AC100 inhibition (buffer alone). Concentration-response curves were fitted to the normalized data and the concentration-response curves were then classified based on curve quality (r2), response magnitude and degree of measured activity. The time zero reading was used to flag fluorescence artifacts.
With `Nc1ccc(S(=O)(=O)N2CCCCC2c2cccnc2)cc1` (centres undefined) the Potency was “inactive”.
For `O=C1CC(=O)N(Cc2ccccc2)C(=O)N1CCCCCCN1C(=O)CC(=O)N(Cc2ccccc2)C1=O`, the Potency was “inactive”.
In the case of `CC(=Nc1ccc2c(c1)CCC2)c1c(O)n(C)c(=O)n(C)c1=O`, the Potency is reported as “inactive”.
For `COc1ccc(S(=O)(=O)Cc2ccc(C(=O)N3CCC4(CC3)OCCO4)o2)cc1`, the Potency was “inactive”.
With `NC(N)=N/N=C/c1ccc(N(c2ccccc2)c2ccccc2)cc1` the Potency was 8.91 µM (active).
With `CCCC1=C(C(=O)OCC)C2(C(=O)Nc3ccc(C)cc32)C(C#N)=C(N)O1` (centres undefined) the Potency was “inactive”.
With `O=C1NC(=S)N(c2ccccc2)C(=O)/C1=C/c1ccco1` the Potency was 3.55 µM (active).
For `O=c1[nH]c(=O)n(Cc2ccc(F)cc2)c(O)c1C=NCCCn1ccnc1`, the Potency was “inactive”.
In the case of `O=C1NC(=O)[C@]2(Cc3ccccc3N3CCN(c4ccccc4)CC32)C(=O)N1Cc1ccccc1` (some centres undefined), the Potency is reported as 10 µM (active).
In the case of `CC(C)N1C(=O)/C(=C/C=C/c2ccco2)C(=O)N(Cc2ccco2)C1=O`, the Potency is reported as 7.94 µM (active).
For `FC(F)(F)c1ccc2c(c1)N(CCCN1CCN(CCCl)CC1)c1ccccc1S2`, the Potency was “inactive”.
In the case of `Cc1nn(Cc2ccc(Cl)cc2Cl)c(Cl)c1C(=O)Nc1ccc(OC(F)F)cc1`, the Potency is reported as “inactive”.
In the case of `O=c1[nH]c(=S)n(Cc2ccco2)c(O)c1C=NCc1cccs1`, the Potency is reported as 8.91 µM (active).
With `O=C1NC(=O)N(Cc2ccco2)C(=O)/C1=C/C=C/c1ccco1` the Potency was 8.91 µM (active).
With `Clc1ccc(C(c2ccc(Cl)cc2)n2cc[n+](CC(OCc3ccc(Cl)cc3Cl)c3ccc(Cl)cc3Cl)c2)cc1` (centres undefined) the Potency was 3.16 µM (active).
With `COc1ccc(NC(=O)c2c(C)nn(Cc3ccccc3Cl)c2Cl)cc1Cl` the Potency was “inactive”.
With `OC(c1ccncc1)(c1ccc(F)cc1)c1ccc(F)cc1` the Potency was “inactive”.
In the case of `O=C(COc1ccc(S(=O)(=O)N2CCOCC2)cc1)N1CCN(Cc2ccc3c(c2)OCO3)CC1`, the Potency is reported as “inactive”.
With `O=C(O)c1cccc2c1NC(C(=O)O)C1CC(Sc3ccccc3[N+](=O)[O-])C(Cl)C21` (centres undefined) the Potency was 10 µM (active).
Potency means the concentration at half of the fitted maximal effect.
